The structures appear in SMILES notation. Results filed as inconclusive are left out. A number with no mark means an inactive call. The source made the active and inactive calls. Calls follow the shape of the dose curve; as a rule, active = well fitted curve in the direction sought with a large enough effect; inconclusive = small, poorly fitted or top-dose-only effect, or another doubt; inactive = no such curve, though single readings can be large; an effect the other way counts as inactive or inconclusive.

For experiment [1], the target named is ATP-dependent 6-phosphofructokinase (Trypanosoma brucei brucei) (UniProt O15648). The experiment can be described thus: qHTS Assay to Find Inhibitors of T. brucei phosphofructokinase: hit validation (AID 492961).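 Also: luminescence reports ADP formed as PFK phosphorylates fructose-6-phosphate with ATP; % is scaled to controls: 0 for no effect and ±100 for the full control effect.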 The method, boiled down:
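ADP-Glo luminescence read-out of ADP formed by 1.25 nM PFK from 0.1 mM ATP and 0.5 mM F6P (TEA pH 8.0, 45 min, RT). Compounds titrated; activity normalized to no-enzyme and full-enzyme controls.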
On the technique in general: qHTS replaces the single test concentration by a dilution series.

Experiment [2] is described as follows: qHTS profiling for inhibitors of Plasmodium falciparum proliferation (AID 504749). Also: potency is read from the fitted curve at half-maximal effect.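 As to activity, negative = inhibition: 0% = DMSO vehicle and full inhibition = artemisinin control.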 As to all read-outs here: nearly all actives have a fitted effect of over 60% in size. Particulars: P. falciparum in erythrocytes, SYBR Green DNA, 72 h; for activity, negative = inhibition: at 28.7 µM (top of the series). The method, boiled down: (§1)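 Three-day growth assay of blood-stage parasites in erythrocytes (0.3% parasitemia, 2.5% hematocrit) at 37 C, 5% CO2, quantified by SYBR Green DNA staining after overnight detergent lysis.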

The test system of the next experiment is 3D7. The experiment is described as above. The settings on record: P. falciparum in erythrocytes, SYBR Green DNA, 72 h; series mostly up to 28.7 µM. A digest of the protocol: as §1
A further experiment deals with AA1029. Described as above. The settings on record: P. falciparum in erythrocytes, SYBR Green DNA, 72 h; series mostly up to 28.7 µM. A digest of the protocol: as §1
The test system of the next experiment is AS120. Described as above. The settings on record: P. falciparum in erythrocytes, SYBR Green DNA, 72 h; series mostly up to 28.7 µM. A digest of the protocol:
as §1

A further experiment concerns ATS189. Described as above. Particulars: P. falciparum in erythrocytes, SYBR Green DNA, 72 h; series mostly up to 28.7 µM. The method, boiled down: as §1
In a further experiment the test system is C2A. The description is as above. Particulars: P. falciparum in erythrocytes, SYBR Green DNA, 72 h; series mostly up to 28.7 µM. A digest of the protocol:
as §1

The subject of another experiment is CP185. Described as above. Particulars: P. falciparum in erythrocytes, SYBR Green DNA, 72 h; series mostly up to 28.7 µM. The method, boiled down:
as §1

The subject of the next experiment is CP191. The description is as above. Particulars: P. falciparum in erythrocytes, SYBR Green DNA, 72 h; series mostly up to 28.7 µM. A digest of the protocol: as §1
The next experiment relates to CP192. The description is as above. The settings on record: P. falciparum in erythrocytes, SYBR Green DNA, 72 h; series mostly up to 28.7 µM. The method, boiled down:
as §1

Another experiment relates to CP194. The experiment is described as above. The settings on record: P. falciparum in erythrocytes, SYBR Green DNA, 72 h; series mostly up to 28.7 µM. The method, boiled down: as §1
For the next experiment, the system named is CP211. Described as above. Particulars: P. falciparum in erythrocytes, SYBR Green DNA, 72 h; series mostly up to 28.7 µM. The method, boiled down:
as §1

The subject of the next experiment is CP217. The experiment is described as above. Particulars: P. falciparum in erythrocytes, SYBR Green DNA, 72 h; series mostly up to 28.7 µM. A digest of the protocol: as §1
Another experiment relates to CP237. The description is as above. The settings on record: P. falciparum in erythrocytes, SYBR Green DNA, 72 h; series mostly up to 28.7 µM. The method, boiled down: as §1
The next experiment concerns CP238. Described as above. The settings on record: P. falciparum in erythrocytes, SYBR Green DNA, 72 h; series mostly up to 28.7 µM. A digest of the protocol:
as §1

The subject of the next experiment is CP247. The experiment is described as above. The settings on record: P. falciparum in erythrocytes, SYBR Green DNA, 72 h; series mostly up to 28.7 µM. A digest of the protocol:
as §1

The next experiment has as its system CP252. Described as above. Particulars: P. falciparum in erythrocytes, SYBR Green DNA, 72 h; series mostly up to 28.7 µM. The method, boiled down: as §1
A further experiment relates to CP286. The experiment is described as above. Particulars: P. falciparum in erythrocytes, SYBR Green DNA, 72 h; series mostly up to 28.7 µM. The method, boiled down: as §1
The test system of a further experiment is Dd2. The experiment is described as above. Particulars: P. falciparum in erythrocytes, SYBR Green DNA, 72 h; series mostly up to 28.7 µM. The method, boiled down:
as §1

In a further experiment the test system is P94_40. The experiment is described as above. The settings on record: P. falciparum in erythrocytes, SYBR Green DNA, 72 h; series mostly up to 28.7 µM. A digest of the protocol:
as §1

Chain of ATP-dependent 6-phosphofructokinase (Trypanosoma brucei brucei) (O15648 whole entry, looked up): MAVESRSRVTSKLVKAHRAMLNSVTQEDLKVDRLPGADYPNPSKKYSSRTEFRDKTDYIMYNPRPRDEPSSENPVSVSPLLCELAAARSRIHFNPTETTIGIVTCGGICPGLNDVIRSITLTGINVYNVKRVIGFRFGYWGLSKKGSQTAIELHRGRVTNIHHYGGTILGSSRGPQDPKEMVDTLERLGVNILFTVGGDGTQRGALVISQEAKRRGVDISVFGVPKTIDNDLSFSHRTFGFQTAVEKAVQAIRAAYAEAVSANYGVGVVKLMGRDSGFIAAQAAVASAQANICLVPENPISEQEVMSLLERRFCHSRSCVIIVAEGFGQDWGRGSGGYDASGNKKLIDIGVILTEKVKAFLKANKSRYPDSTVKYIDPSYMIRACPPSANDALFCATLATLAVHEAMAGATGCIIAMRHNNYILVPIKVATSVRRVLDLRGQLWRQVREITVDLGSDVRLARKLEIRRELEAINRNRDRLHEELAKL

Regarding `C/C1=C2/[N-]C(C(CC(N)=O)[C@@]2(C)CCC(=O)NCC(C)OP(=O)([O-])O[C@H]2[C@@H](O)[C@@H](n3cnc4cc(C)c(C)cc43)O[C@@H]2CO)[C@]2(C)N=C(/C(C)=C3N=C(/C=C4N=C1C(CCC(N)=O)C\4(C)C)[C@@H](CCC(N)=O)[C@]\3(C)CC(N)=O)[C@@H](CCC(N)=O)[C@]2(C)CC(N)=O.CC(=O)O.[Co]` (stereo not given in full), the Potency entry (in experiment [1]; in the experiment on 3D7; in the experiment on AA1029; in the experiment with AS120; in the experiment on ATS189; with C2A) was “inactive” throughout. Further, the Potency result in the experiment with CP185, in the experiment on CP191, in the experiment with CP192, with CP194, with CP211 and in the experiment on CP217 was “inactive” throughout. Also, the Potency entry in the experiment on CP237, with CP238, with CP247, in the experiment with CP252, in the experiment on CP286 and in the experiment on Dd2 was “inactive” each time. Also, the Potency entry in the experiment with P94_40 is “inactive”. The activity, negative = inhibition in experiment [2] (parasite line A) is -2.13%; in [2] (parasite line B) it was -2.9%.

Take `CCC(C(=O)O)C1OC(C(C)C(O)C(C)C(=O)C(CC)C2OC3(C=CC(O)C4(CCC(C)(C5CCC(O)(CC)C(C)O5)O4)O3)C(C)CC2C)C(C)CC1C` (stereo not given): in experiment [1], the Potency entry is “inactive”. Besides, the Potency in experiment [2] (parasite line A) is 141 nM (active); in [2] (parasite line B) it was 158 nM (active); in the experiment on 3D7, 100 nM (active); with AA1029, 158 nM (active); in the experiment on AS120, 79.4 nM (active); in the experiment on ATS189 it was 158 nM (active). For the same molecule, the Potency was 126 nM (active) with C2A; 224 nM (active) in the experiment on CP185; 100 nM (active) in the experiment on CP191; 169 nM (active) in the experiment with CP192; 75.7 nM (active) in the experiment on CP194; 67.5 nM (active) in the experiment on CP211. Moreover, the Potency in the experiment with CP217 is 178 nM (active); in the experiment on CP237, 56.2 nM (active); in the experiment with CP238, 199 nM (active); in the experiment with CP247, 112 nM (active); in the experiment with CP252 it was 141 nM (active); in the experiment on CP286, 141 nM (active). The results for the Potency in the experiment on Dd2 and with P94_40 were 100 nM (active) and 70.8 nM (active), respectively.

In the case of `CC(=O)OCC(=O)[C@@]1(O)CCC2C3C[C@H](C)C4=CC(=O)C=CC4(C)C3C(O)CC21C` (stereo not given in full), the Potency result (in [1]; with 3D7; with AA1029; with AS120; with ATS189; in the experiment on C2A) was “inactive” throughout. The Potency result with CP185, with CP191, with CP192, in the experiment with CP194, with CP211 and in the experiment with CP217 was “inactive” each time. Besides, the Potency entry in the experiment on CP237, with CP238, in the experiment with CP247, in the experiment with CP252, with CP286 and with Dd2 was “inactive” in each case. The Potency result in the experiment on P94_40 was “inactive”. In addition, the activity, negative = inhibition in experiment [2] (parasite line A) was 2.49%; in experiment [2] (parasite line B) it was 4.17%.

On to `CC1(C)CC1C(=O)N/C(=C/CCCCSCC(N)C(=O)O)C(=O)O` (stereo not given), for which the Potency entry (in experiment [1]; in the experiment with 3D7; in the experiment on AA1029; in the experiment with AS120; with ATS189; in the experiment with C2A) was “inactive” throughout. The Potency entry in the experiment with CP185, in the experiment with CP191, in the experiment on CP192, in the experiment on CP194, in the experiment with CP211 and in the experiment with CP217 was “inactive” in each case. Also, the Potency entry in the experiment on CP237, in the experiment with CP238, in the experiment on CP247, in the experiment with CP252, in the experiment with CP286 and with Dd2 was “inactive” in each case. Moreover, in the experiment with P94_40, the Potency entry is “inactive”. Moreover, the activity, negative = inhibition is 9.99% in experiment [2] (parasite line A) and -1.88% in [2] (parasite line B).

Regarding `O=c1ccn(C2OC(COP(=O)(O)OC3C(CO)OC(n4ccc(=O)[nH]c4=O)C3O)C(O)C2O)c(=O)[nH]1` (stereo not given), the Potency entry (in experiment [1]; in the experiment on 3D7; in the experiment with AA1029; in the experiment on AS120; in the experiment with ATS189; in the experiment with C2A) was “inactive” throughout. Besides, the Potency entry in the experiment with CP185, in the experiment with CP191, with CP192, in the experiment on CP194, in the experiment on CP211 and with CP217 was “inactive” throughout. Further, the Potency entry in the experiment with CP237, in the experiment with CP238, with CP247, with CP252, in the experiment with CP286 and in the experiment on Dd2 was “inactive” throughout. Besides, the Potency entry with P94_40 was “inactive”. Besides, the activity, negative = inhibition in experiment [2] (parasite line A) was 0.515%; in [2] (parasite line B), 10.1%.
